Source: PubChem
Sampled rows, rich in hits. Any-hit rate of the full collection: about 3.3%.
sPLA2-III inh – human group III sPLA2 inhibitors, primary screen, biochemical, QFRET, BODIPY PC-A2 liposome substrate; QFRET BODIPY PC-A2 liposome hydrolysis, fluorescence; inhibition, % at 12.2 µM; Group 3 secretory phospholipase A2 (Homo sapiens), Q9NZ20; 0.56% of 370,000 active; AID 743126, 2013;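 active = inhibition above mean plus 3 SD of compounds lying within the high and low control bounds, cut at about 19% in these data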;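 also: 0% = median of test compound wells and 100% = no enzyme DMSO wells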
UBC13 polyUb – UBC13 polyubiquitin chain formation inhibitors, primary screen, biochemical, TR-FRET, uHTS. Ubiquitin-conjugating enzyme E2 N (Homo sapiens), P61088. inhibition, % at 20 µM. 0.47% of 330,000 active; in the data active = inhibition above about 45%, passing the limit was not always enough; inconclusive = no clear call, values can overlap the other calls
Target sequence (P61088 whole entry, looked up): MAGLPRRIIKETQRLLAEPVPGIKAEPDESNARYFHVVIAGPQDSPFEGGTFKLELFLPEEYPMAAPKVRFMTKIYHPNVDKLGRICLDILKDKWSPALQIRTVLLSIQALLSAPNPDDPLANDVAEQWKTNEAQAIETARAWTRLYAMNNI
UBC9 SUMO inh – inhibitors of in vitro SUMOylation cascade, primary screen, biochemical, HTRF, uHTS | SUMO-conjugating enzyme UBC9 (Homo sapiens), P63279 | HTRF SUMOylation assay, SAE1/SAE2 + UBC9 | inhibition, % at 35 µM | 0.36% of 290,000 active | AID 2006, 2009; in the data active = inhibition above about 50%, passing the limit was not always enough; inconclusive = no clear call, values can overlap the other calls
Target sequence (P63279 whole entry, looked up): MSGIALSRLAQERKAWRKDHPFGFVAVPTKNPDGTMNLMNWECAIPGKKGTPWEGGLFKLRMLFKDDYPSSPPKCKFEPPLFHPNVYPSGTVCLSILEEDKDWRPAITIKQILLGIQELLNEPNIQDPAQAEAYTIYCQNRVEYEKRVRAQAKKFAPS
GRIN3A LBD mod – binders of NR3A ligand-binding domain, primary screen, biophysical, differential scanning fluorimetry, uHTS | NR3A LBD differential scanning fluorimetry, Tm shift; 0% = protein alone, 100% = glycine-bound protein | Glutamate receptor ionotropic, NMDA 3A (GRIN3A) ligand-binding domain | 2.5% of 340,000 active | AID 1259313, 2017 | Tm shift relative to glycine control, % at 25 µM;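 active = melting temperature shift of at least 10% of the positive control shift, at one fixed dose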
Numbers without * were called inactive; u = inconclusive; x = not tested or not shown.

SMILES | sPLA2-III inh | UBC13 polyUb | UBC9 SUMO inh | GRIN3A LBD mod
CCCC1CCC2(CC1)CCC2OC(=S)Nc1ccc(Cl)cc1 (configuration not stated) | 0 | x | x | x
Cn1c(=O)c2cc(S(=O)(=O)N3CCN(CCO)CC3)ccc2n(C)c1=O | -2 | x | x | x
CC(C)(C)OC(=O)NCc1cc(F)ccc1/C=C/S(=O)(=O)NC1CCCC1 | 8 | x | x | x
O=C(NC(=S)N1CCN(c2c(Cl)cccc2[N+](=O)[O-])CC1)c1cccs1 | 17 | -14 | 2 | -9
Cn1c(=O)cc(OCCCC(=O)Nc2cc(C(F)(F)F)ccn2)c2ccccc21 | -4 | x | x | x
OCc1cn(-c2ccccc2)nc1-c1ccc(Br)cc1 | -3 | 14 | -2 | 34*
O=C(O)c1nc2nc(Cl)c(Cl)nc2[nH]1 | -7 | 12 | 25 | 14*
COC(=O)[C@]12C[C@H](CC(=O)N3CCSCC3)C(=O)N(CCC3=CCCCC3)C1=C[C@H](C(C)C)O[C@@H]2C1CC1 | 7 | x | x | x
Cc1ccc(NS(=O)(=O)c2cc(C(=O)Nc3cccc([N+](=O)[O-])c3)ccc2C)cc1 | 1 | 14 | -14 | 21*
COc1ccc(C(=O)NC(=S)NNC(=O)c2ccc3ccccc3n2)cc1 | 16 | -7 | -6 | 11*
O=C(CSc1nc(-c2ccc(F)cc2)nc2c1Cc1ccccc1O2)Nc1ccc(C(=O)O)cc1 | -6 | x | u | 33*
S=C(NCCc1ccccc1)Nc1ccc(Cl)cc1 | -4 | -2 | -10 | 27*
COc1ccc(NC(=O)Nc2cccc3c2O[C@H](CN(C)C(=O)Nc2ccc(C(F)(F)F)cc2)[C@@H](C)CN([C@H](C)CO)C3=O)cc1 | x | 19 | x | 0
O=C(/C=C/c1ccc(O)c(O)c1)O[C@H](Cc1ccc(O)c(O)c1)C(=O)O | x | x | 69* | x
COC(=O)[C@]12C[C@H](CC(=O)N3CCSCC3)C(=O)N(Cc3ccc(Cl)cc3Cl)C1=C[C@H](COCc1ccccc1)O[C@@H]2C | -4 | x | x | x
CCNC(=S)Nc1cccc([N+](=O)[O-])c1 | x | -4 | -2 | x
Cc1ccc(Cn2cc(COC(=O)N3CCOCC3)nn2)cc1 | -1 | x | x | x
CCOC(=O)[C@@]12CN(C(=O)OC(C)(C)C)CC=C1N(Cc1ccc(OC)cc1)C(=O)[C@H]2CC(=O)NCC1CCCCC1 | -5 | x | x | x
O=c1cc(-c2ccccc2)c2ccc(O)cc2o1 | -22 | 0 | x | 11*
Nc1cc(-c2ccc(OC(F)(F)F)cc2)nn1-c1ccc(Cl)c(Cl)c1 | 9 | -12 | -1 | 24*
COc1cc(NC(=O)C2CCCN(S(=O)(=O)c3ccc(C)cc3)C2)cc(OC)c1 (configuration not stated) | -28 | x | x | x
Cc1ccc(-c2cc(C(=O)N3N=C(C(F)F)CC3(O)C(F)F)c3ccccc3n2)cc1C (configuration not stated) | -21 | 6 | -11 | 35*
O=C(Nc1ncc(S(=O)(=O)c2ccc([N+](=O)[O-])cc2)s1)c1cccc2ccccc12 | 14 | -14 | 18 | 11*
CC(CCN1CCC(C(O)(c2ccccc2)c2ccccc2)CC1)Oc1cc(F)cc(C#N)c1 (configuration not stated) | -8 | x | x | x
OC[C@H]1CC[C@@H]2O[C@H](CCc3ccc(-c4ccc(F)cc4)cc3)[C@H](n3cc(C4CC4)nn3)C[C@@H]2O1 | -11 | x | x | x
SMILES | sPLA2-III inh | UBC13 polyUb | UBC9 SUMO inh | GRIN3A LBD mod
O=C(CCCN1C(=O)/C(=C/c2cccs2)SC1=S)NNC(=O)c1ccccc1O | 19 | -9 | 20 | 12*
O=C(Nc1cccc(Cl)c1)OCCOc1ccccc1 | -8 | x | -28 | 15*
COc1ccc(NC(=O)COc2nsnc2N2CCOCC2)c(OC)c1 | -5 | -7 | 5 | 14*
CC(=O)Nc1ccc(NC(=O)C(NS(=O)(=O)c2cccc3nsnc23)C(C)C)cc1 (configuration not stated) | 9 | -4 | 14 | 10*
Cc1cc(C)cc(OCC(=O)OCC(=O)NCc2cccs2)c1 | 1 | -8 | -7 | 16*
O=C(OCc1ccccc1)N1CCC2CC1c1ccc(N3CCOCC3)cc12 (configuration not stated) | 13 | x | x | x
COc1ccc(Cl)cc1NC(=S)Nc1ccc(Cl)cn1 | 0 | 0 | 10 | 16*
COC(=O)[C@]12C[C@H](CC(=O)NCCc3ccccc3OC)C(=O)N(Cc3ccc(Cl)cc3Cl)C1=C[C@H](C(C)(C)C)O[C@@H]2C | -2 | x | x | x
CC(C)NC(=O)NC1CCN(CC(=O)Nc2ccc3c(c2)OCCO3)CC1 | 4 | x | x | x
CN(c1ccccc1)S(=O)(=O)c1cccc(C(=O)OCC(=O)NCc2ccccc2)c1 | -9 | 12 | x | -1
